The whole screen tested about 340,000 compounds, of which about 55 (0.02%) were called active.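 The calls were made as follows: active = phage lysis inhibition, versus mean bacterial control, above a set limit; inconclusive = no clear call, values can overlap the other calls; inactive = the rest.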 Only a sample is shown. Entries with a potency or affinity are not part of this list.
Test: protection from phage-mediated lysis, alamar blue read-out – E. coli UTI89, K1F phage, bacterial capsule biogenesis inhibitors (AID 488966);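 also: capsule biogenesis inhibitors block K1F phage lysis so surviving cells raise fluorescence; higher fluorescence means more inhibition of phage lysis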
Conditions: 2 h; inhibition: at 100 µM, active compounds read high unless noted; series mostly up to 300 µM; inhibition of phage lysis: at the top concentration

inhibition, inactive:
C=CCN1C(=O)CN=C1Nc1cc(C)cc(C)c1 -1.02%
Clc1ccc(-c2ccc(/C=N/Nc3nncc(-c4ccccc4)n3)o2)cc1 0.65%
CCCn1nc(-c2nnc(-c3ccc(C)c(C)c3)o2)c2ccccc2c1=O 0.05%
O=C(Nc1cc2c3c(c1)CC(=O)N3CCC2)c1c(F)cccc1F 1.43% [at 50 µM, active compounds read high]
O=C(COC(=O)c1ccccn1)Nc1ncc(C(F)(F)F)cc1Cl 1.67%
Cc1ccccc1C(=O)N=c1ccn(-c2nc3ccccc3nc2NS(=O)(=O)c2ccccc2)cc1 0.1%
CCCCS(=O)CC(COC)OC(=O)c1ccccc1 (configuration not stated) 0.21%
O=c1c(Cl)c(NS(=O)(=O)c2ccccc2)cnn1-c1ccccc1 0.1%
CCCOc1ccc(C(=O)O)cc1 -0.2%
COc1cccc(C2C3=C(CC(C)(C)CC3=O)Nc3cc4c(cc32)OCO4)c1 (configuration not stated) 2.26%
CC(=O)NN=C1CCC(c2ccccc2)CC1 (configuration not stated) 4.73%
O=c1[nH]c2ccccc2c2ccc(Cl)cc12 -0.77%
COC(=O)/C=C/C(=O)Nc1ccc(O)c(Cl)c1 -2.78%
CCOC(=O)C1(Cc2ccc(Cl)cc2)CCN(C(C)Cc2ccc(O)c(OC)c2)CC1 (configuration not stated) 0.5%
COc1ccc2[nH]c3c(c2c1)CCN1C(=O)N([C@@H](C)C(=O)NCc2ccc(F)cc2)C(=O)[C@]31C 1.55%
CCn1ncc(C2=NOC(C(=O)Nc3cccc(C(C)=O)c3)C2)c1C (configuration not stated) 4.79%
CS(=O)(=O)N(CC(=O)NN=C1CCCCCC1)c1ccc(Oc2ccccc2)cc1 0.37%
CN(C)CCN(C(=O)c1ccc2c(c1)OCCO2)c1nc2ccc(Cl)cc2s1 3.17% [at 50 µM, active compounds read high]
C/C(=N\NC(=O)C(O)c1ccccc1)c1ccc(Cl)cc1 (configuration not stated) 0%
O=S(=O)(c1ccc(S(=O)(=O)N(Cc2ccco2)Cc2ccccc2Cl)cc1)N1CCCC1 0.31%
Clc1ccc(-n2nnnc2-c2cnc3ccc(Cl)cc3c2-c2ccccc2)cc1 0.85%
COc1cc(C2NC(=S)NC3=C2CCc2ccccc23)cc(OC)c1OC (configuration not stated) 0.64% [at 50 µM, active compounds read high]
Cc1ccc(C)c(S(=O)(=O)N2CCCCC2CCNC(=O)C(=O)NCc2ccccc2)c1 (configuration not stated) 0.87% [at 50 µM, active compounds read high]
C/C(=N\NC(=S)NCCc1ccccc1)c1ccc(C#N)cc1 0.17%
Cc1ccc(C(=O)ONc2ccc(N=NC(=O)c3ccccc3O)cc2)cc1 -1.4%
Cc1cccc(OCC(=O)Nc2ccc(C(=O)Nc3ccccc3C(=O)O)cc2)c1C 1.06% [at 50 µM, active compounds read high]
Cc1ccccc1NC(=O)NCCCN1CCN(C)CC1 -0.845% [at 50 µM, active compounds read high]
O=C(COC(=O)c1ccccc1[N+](=O)[O-])Nc1cccnc1Cl 0.32% [at 50 µM, active compounds read high]
COc1ccc2nc(NC(C)=O)sc2c1 0.03%
COc1cc2cc(C(=O)NCCc3ccccc3)[nH]c2cc1OC -0.295% [at 50 µM, active compounds read high]
CCOc1ccc(C(=O)NN2C(=O)C3C4C=CC(O4)C3C2=O)cc1 (configuration not stated) 0.49%
COc1ccc(NC(=O)CN(C)C(=O)c2ccccc2OCC(=O)Nc2cccc(C(F)(F)F)c2)cc1 1.88% [at 50 µM, active compounds read high]
CC(C)N(Cc1ccccc1)C(=O)CN1C(=O)NC2(CCCC2)C1=O 1.04% [at 50 µM, active compounds read high]
Cc1ccccc1CN1CCN(CCCc2ccccc2)C(CCO)C1 (configuration not stated) 0.26%
CN(C(=O)Cn1c(=O)oc2cc(S(=O)(=O)N3CCCC3)ccc21)C1CCCCC1 0.1%
CCC(=O)N1c2ccc(S(=O)(=O)N3CCCCC3)cc2CC1C (configuration not stated) 0.16%
COC(=O)c1cc(OC)c(OC)cc1NC(=O)CN1CCOCC1 1.47%
CCS(=O)(=O)C1=NN2C(=N)/C(=C\c3ccc(SCc4ccco4)o3)C(=O)N=C2S1 -0.03%
CCOC(=O)c1ccc2[nH]c3c(c2c1)CCCC3 0.13%
O=Nc1ccc(NOC(=O)c2ccccc2)cc1 0.94% [at 50 µM, active compounds read high]
CC(C)/C=C1\CCc2c([nH]c3ccccc23)C1=O 0%
CCCCCCn1c(N2CCN(c3cccc(Cl)c3)CC2)nc2c1c(=O)[nH]c(=O)n2C -0.58%
COc1ccc2c(=O)c(-c3ccc(C)cc3)c(-c3ccccc3)oc2c1 0.1%
Cc1cc(C)c2sc(NNC(=O)C3COc4ccccc4O3)nc2c1 (configuration not stated) 3.07%
COc1ccc2cc(C(=O)NCCCN3CCCC3=O)[nH]c2c1 0.11%
CCCOc1ccc(C2c3c(oc4ccccc4c3=O)C(=O)N2CCCN2CCOCC2)cc1 (configuration not stated) 3.1%
COc1cccc(-c2c(C(=O)N/N=C(\C)c3cccs3)nnn2-c2nonc2N)c1 0.38%
COc1ccc(C2=CSC3=C(C(=O)c4cccc(S(=O)(=O)N(C)C)c4)CCN23)cc1 0.33%
Cc1ccc2nc(SCC(=O)Nc3ccccc3N3CCOCC3)c(C#N)cc2c1 -1.09%
CCN(CC)c1ccc(C(=C2C=CC(=[N+](CC)CC)C=C2)c2ccc(S(=O)(=O)O)cc2S(=O)(=O)[O-])cc1 -0.79% [at 50 µM, active compounds read high]

Inhibition of phage lysis, inactive:
Cc1ccc(Sc2ncccc2C(=O)NCc2cc([N+](=O)[O-])ccc2O)c(C)c1 5.51%
Cc1ccc(Sc2ncccc2C(=O)NCc2cc([N+](=O)[O-])ccc2O)cc1C 7.85%

From PubChem BioAssay AID488966 (Southern Research Specialized Biocontainment Screening …, 2010)
